Source: PubChem BioAssay (NCATS)
Inconclusive results are not listed. Where a call stands in place of a potency, no number is given. Calls of active or inactive are those of the source. Calls follow the shape of the dose curve; as a rule, active = well fitted curve in the direction sought with a large enough effect; inconclusive = small, poorly fitted or top-dose-only effect, or another doubt; inactive = no such curve, though single readings can be large; an effect the other way counts as inactive or inconclusive.

Tests used:
[1] = qHTS for Inhibitors of Plasmodium falciparum (DD2) proliferation (AID 504314);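 also: parasite DNA measured by SYBR Green fluorescence after red cell lysis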
Outline: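 P. falciparum Dd2 is grown in erythrocytes with test compound for 72 h at 37C under 5% CO2. Growth is scored by SYBR Green I fluorescence after detergent lysis, relative to artemisinin (0.29 uM) and DMSO controls.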

[2] = qHTS for Inhibitors of Plasmodium falciparum (CP250) proliferation (AID 504320); also: potency is read from the fitted curve at half-maximal effect
Outline: (§1)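 Parasite growth measured as SYBR Green DNA fluorescence (ex 485, em 535 nm) after overnight lysis following 72 h culture at 37 °C, 0.3% parasitemia, 2.5% hematocrit. Values normalized against DMSO and 0.29 uM artemisinin controls, with plate-stack correction.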

[3] = qHTS for Inhibitors of Plasmodium falciparum (GB4) proliferation (AID 504315); also: nearly all actives have a fitted effect of over 50% in size; also: potency is read from the fitted curve at half-maximal effect
Outline: as §1

[4] = qHTS for Inhibitors of Plasmodium falciparum (7G8) proliferation (AID 504316); also: nearly all actives have a fitted effect of over 65% in size; also: potency is read from the fitted curve at half-maximal effect
Outline: as §1

[5] = qHTS for Inhibitors of Plasmodium falciparum (HB3) proliferation (AID 504318); also: nearly all actives have a fitted effect of over 60% in size; also: potency is read from the fitted curve at half-maximal effect
Outline: as §1

Compound	Potency [1]	Potency [2]	Potency [3]	Potency [4]	Potency [5]
COC(=O)C1=C(C(=O)OC)[C@@H]2N(C)c3ccc(OC)cc3[C@@]23C[C@@H](C(=O)OC)N(S(=O)(=O)c2ccc(C(F)(F)F)cc2)C3=N1	inactive	inactive	–	–	–
COC(=O)CCC(=O)OC1(C)C(=O)C=C2C=C(C3CC3)N(c3cccc(C#N)c3)C=C2C1=O (stereo not given)	inactive	inactive	–	–	–
CCCCCCCc1cc2ccccc2c2c(C(=O)OC)c(-c3ccccc3)c(C(=O)OC)n12	–	inactive	inactive	inactive	inactive
COC(=O)C1=C(C(=O)OC)[C@@H]2N(Cc3ccccc3)c3ccccc3[C@@]23C[C@@H](C(=O)OC)N(S(=O)(=O)c2ccc(Br)cc2)C3=N1	–	1.69 µM (active)	1.35 µM (active)	1.51 µM (active)	1.69 µM (active)
CCCCc1nc2c(c3c1C[C@H](C)OC3)CN(C(=O)NCCc1c[nH]c3ccccc13)CC2	–	inactive	inactive	inactive	–
C#CCCOC(=O)N1C2=NC(C(=O)OC)=C(C(=O)OC)[C@@H]3N(C)c4ccc(OC)cc4[C@]23C[C@H]1C(=O)OC	inactive	inactive	–	–	–
COC/C=C/C1=CC2=CC(=O)C(C)(OC(=O)c3cnc4ccccc4n3)C(=O)C2=CN1c1ccc(OC)cc1 (stereo not given)	inactive	inactive	–	–	–
COC(=O)[C@@H]1CC[C@H](C)[C@@H](c2ccc(C)cc2)N1C(=O)c1ccc(C=NO[C@@H](C)c2cc(-c3c(C)cc(C)cc3C)no2)cc1	–	1.69 µM (active)	1.69 µM (active)	1.69 µM (active)	–
COC(=O)N1C2=C(c3ccccc3[C@@H]1CC(=O)Nc1ccc(Br)cc1)[C@@H]1C(=O)N(c3ccccc3)C(=O)[C@@H]1[C@H](C)C2	inactive	inactive	–	–	–
COC(=O)C1=C(C(=O)OC)[C@@H]2N(C)c3ccccc3[C@@]23C[C@@H](C(=O)OC)N(S(=O)(=O)c2ccc(OC)cc2)C3=N1	inactive	inactive	–	–	–
COC(=O)C(C(=O)OC)[C@@H]1c2ccccc2[C@H]2C(=C[C@@H](C)[C@H]3C(=O)N(c4ccccc4)C(=O)[C@H]32)N1C(=O)OC	–	inactive	inactive	inactive	inactive
COC(=O)C1=C(C(=O)OC)[C@@H]2Nc3ccccc3[C@@]23C[C@@H](C(=O)OC)N(C(=O)c2cccs2)C3=N1	–	inactive	inactive	inactive	–
C[C@H]1CC[C@H]2C(=O)N(Cc3ccccc3)C[C@H](O)CN2[C@H]1c1cccc(Br)c1	inactive	inactive	–	–	–
CCCCn1c(C)cc2c(c1=O)[C@H]1O[C@](c3ccsc3)(Cc3ccccc31)O2	inactive	inactive	–	–	–
COC(=O)C1=C(C(=O)OC)[C@@H]2N(Cc3ccccc3)c3ccccc3[C@@]23C[C@@H](C(=O)OC)N(S(=O)(=O)c2cccs2)C3=N1	inactive	inactive	–	–	–
COC(=O)N1C2=C(c3ccccc3[C@@H]1CC(=O)Nc1ccc3ccc4cccc5ccc1c3c45)[C@@H]1C(=O)N(c3ccccc3)C(=O)[C@@H]1[C@H](C)C2	–	1.51 µM (active)	1.51 µM (active)	1.51 µM (active)	2.13 µM (active)
COC(=O)C1=C(C(=O)OC)[C@@H]2N(Cc3ccccc3)c3ccccc3[C@@]23C[C@@H](C(=O)OC)N(S(=O)(=O)c2ccc(C#N)cc2)C3=N1	–	–	2.13 µM (active)	1.9 µM (active)	1.69 µM (active)
CC(C)CN1C=C2C(=O)C(C)(OC(=O)CCc3ccccc3)C(=O)C=C2C=C1c1ccc(C#N)cc1 (stereo not given)	inactive	inactive	–	–	–
CC#CCN1c2ccccc2[C@]23C[C@@H](C(=O)OC)N(S(=O)(=O)c4ccc(C#N)cc4)C2=NC(C(=O)OC)=C(C(=O)OC)[C@H]13	inactive	inactive	–	–	–
COc1ccc(-c2nc3c(c4c2C[C@H](c2ccccc2)OC4)CN(S(=O)(=O)c2ccc(C#N)cc2)CC3)c(C)c1	inactive	inactive	–	–	–
COC(=O)C1=C(C(=O)OC)[C@@H]2N(Cc3ccccc3)c3ccccc3[C@@]23C[C@@H](C(=O)OC)N(C(=O)c2ccc(Br)cc2)C3=N1	inactive	inactive	–	–	–
COC(=O)C1=C(C(=O)OC)[C@@H]2Nc3ccccc3[C@@]23C[C@@H](C(=O)OC)N(S(=O)(=O)c2ccc(C#N)cc2)C3=N1	inactive	inactive	–	–	–
COC(=O)N1C2CC(=O)O[C@@H]3c4cc5c(cc4[C@]1(C)[C@@]3(Br)c1ccccc12)OCO5	–	1.2 µM (active)	1.51 µM (active)	1.69 µM (active)	1.9 µM (active)
